# About 3,300 (8.5%) of roughly 39,000 compounds were called active. The sample as a whole holds a higher share of actives than the screen did.
# Test system: HepG2
# Test: cytotoxicity call (relative viability < 0.9)
# Conditions: 10 µM
row,Structure (SMILES),cytotoxicity call
1,NNC(=O)CCCCCC(=O)NO,inactive
2,COC[C@H](NC(=O)c1cnc(C)s1)C(=O)N[C@@H](COC)C(=O)N[C@@H](Cc1ccccc1)C(=O)[C@@]1(C)CO1,active
3,N=C(N)c1ccc2nc(-c3cc(CC(=O)N[C@@H](CC(=O)O)C(=O)O)cc(-c4cc(S(N)(=O)=O)ccc4O)c3O)[nH]c2c1,inactive
4,COc1cc(C(=O)OCCCN2CCCN(CCOC(=O)c3cc(OC)c(OC)c(OC)c3)CC2)cc(OC)c1OC,inactive
5,C[C@@H]1CCCCO[C@@H](CN(C)C(=O)Nc2ccc(F)cc2)[C@H](C)CN([C@H](C)CO)C(=O)c2cc(NC(=O)c3ccncc3)ccc2O1,inactive
6,CC(C)NC(=O)N(C)C[C@@H]1Oc2ncc(-c3ccc(C(=O)N(C)C)cc3)cc2C(=O)N([C@H](C)CO)C[C@@H]1C,inactive
7,CN(C)CC#Cc1ccc([C@@H]2[C@@H](CO)N3C(=O)CN(C(=O)c4cccnc4)C[C@H]23)cc1,inactive
8,CO[C@@H]1CN(C)C(=O)c2ccc(NS(C)(=O)=O)cc2OC[C@@H](C)N(C(=O)C2CCCCC2)C[C@H]1C,inactive
9,C[C@@H]1CN([C@@H](C)CO)C(=O)c2cc(NS(=O)(=O)c3ccc(F)cc3)ccc2O[C@@H]1CN(C)S(=O)(=O)c1ccccc1,inactive
10,COc1ccc(CN(C)C[C@@H]2OCCCC[C@@H](C)Oc3ccc(NC(=O)Nc4ccc(OC)cc4)cc3C(=O)N([C@@H](C)CO)C[C@H]2C)cc1,inactive
11,COc1ccc(S(=O)(=O)N(C)C[C@@H]2Oc3ccc(NC(=O)c4ccncc4)cc3CC(=O)N([C@H](C)CO)C[C@@H]2C)cc1,inactive
12,C[C@@H]1CCCCO[C@H](CN(C)Cc2ccc(C(F)(F)F)cc2)[C@@H](C)CN([C@@H](C)CO)C(=O)c2cc(NC(=O)CCCN(C)C)ccc2O1,active
13,O=C(Nc1ccc(Cl)cc1C(=O)c1ccc(Cl)cc1)c1cc(Br)ccc1NS(=O)(=O)c1ccc(Cl)cc1,active
14,C[C@@](Cc1ccccc1)(NC(=O)CN)c1ccccc1,inactive
15,C[C@H]1CN([C@@H](C)CO)C(=O)Cc2cc(NC(=O)Nc3ccc(C(F)(F)F)cc3)ccc2O[C@@H]1CN(C)C(=O)Nc1cccc2ccccc12,inactive
16,C[n+]1cccc(C(=O)O)c1,inactive
17,C[C@@H]1CCCCO[C@H](CN(C)Cc2ccc(C(F)(F)F)cc2)[C@@H](C)CN([C@H](C)CO)C(=O)c2cc(NC(=O)c3ccccc3)ccc2O1,inactive
18,Cc1noc(C)c1S(=O)(=O)Nc1ccc2c(c1)C(=O)N([C@H](C)CO)C[C@H](C)[C@@H](CN(C)Cc1ccc(C(=O)O)cc1)O2,inactive
19,COCC(=O)N1C[C@@H](C)[C@@H](OC)CN(C)C(=O)c2ccc(NC(=O)c3ccc(F)cc3)cc2OC[C@H]1C,inactive
20,O=C(C[C@@H]1CC=CCC[C@@H](Cc2ccc(F)cc2)C(=O)OC[C@@H](Cc2c[nH]c3ccccc23)NC1=O)N[C@@H](CO)Cc1ccccc1,inactive
21,C[C@@H]1CN([C@@H](C)CO)C(=O)c2cccc(NC(=O)Nc3ccc4c(c3)OCO4)c2O[C@H]1CN(C)Cc1ccc(C(=O)Nc2ccccc2N)cc1,inactive

row,Structure (SMILES),cytotoxicity call
1,Cc1ccc(S(=O)(=O)Nc2ccc3c(c2)C(=O)N([C@H](C)CO)C[C@H](C)[C@H](CN(C)Cc2ccc4c(c2)OCO4)OCCCC[C@H](C)O3)cc1,active
2,O=S1(=O)CC=CC1,inactive
3,C[C@H]1CN([C@@H](C)CO)C(=O)c2cccc(NC(=O)C3CCOCC3)c2O[C@H]1CN(C)Cc1ccncc1,inactive
4,C[C@H]1CN([C@@H](C)CO)C(=O)c2cc(NS(=O)(=O)c3ccccc3)ccc2O[C@@H]1CN(C)Cc1ccc(Oc2ccccc2)cc1,inactive
5,Cl.OC(CCN1CCCCC1)(c1ccccc1)C1CCCCC1 (stereo not drawn),inactive
6,C[C@@H]1CCCCO[C@H](CN(C)Cc2ccc(Cl)c(Cl)c2)[C@H](C)CN([C@@H](C)CO)C(=O)c2cc(NC(=O)Nc3ccccc3)ccc2O1,active
7,C[C@@H]1CN([C@@H](C)CO)S(=O)(=O)c2ccc(C#Cc3cccnc3)cc2O[C@H]1CN(C)C(=O)Nc1ccc2c(c1)OCO2,inactive
8,CC1(COc2ccc3c(c2)ncn3-c2ccc3cccc(N4CCC(N)CC4)c3n2)COC1,active
9,COc1ccc(CN(C)C[C@H]2OCCCC[C@@H](C)Oc3ccc(NC(=O)NC4CCCCC4)cc3C(=O)N([C@@H](C)CO)C[C@@H]2C)cc1,inactive
10,C[C@@H]1CN([C@@H](C)CO)C(=O)c2cc(NC(=O)c3ccccc3)ccc2O[C@@H](C)CCCCO[C@@H]1CN(C)C(=O)Nc1ccc(C(F)(F)F)cc1,active
11,CCc1c(c/2[nH]c1/C=C/1\N=C(/C(=C/3\N=C(/C=C/4\N/C(=C2)C(=C4C)C=C)[C@@H](C)[C@@H]3CCC(=O)O)CC(=O)N[C@@H](CC(=O)O)C(=O)O)C(=C1C)C(=O)O)C,inactive
12,Cc1noc(C)c1NC(=O)Nc1ccc2c(c1)C(=O)N([C@H](C)CO)C[C@@H](C)[C@@H](CN(C)C(=O)Nc1ccccc1)OCCCC[C@@H](C)O2,inactive
13,C[C@H]1CN([C@@H](C)CO)C(=O)Cc2cc(NC(=O)c3ccncc3)ccc2O[C@@H]1CN(C)Cc1ccc(Oc2ccccc2)cc1,inactive
14,Cc1noc(C)c1S(=O)(=O)Nc1ccc2c(c1)C(=O)N([C@H](C)CO)C[C@H](C)[C@@H](CN(C)S(C)(=O)=O)OCCCC[C@@H](C)O2,inactive
15,C[C@@H]1CN([C@H](C)CO)S(=O)(=O)c2ccc(-c3cncnc3)cc2O[C@@H]1CN(C)C(=O)Cc1cccnc1,inactive
16,CC(C)NC(=O)Nc1ccc2c(c1)C(=O)N([C@@H](C)CO)C[C@H](C)[C@@H](CN(C)Cc1ccc(C(F)(F)F)cc1)OCCCC[C@@H](C)O2,active
17,COc1ccc(S(=O)(=O)Nc2ccc3c(c2)C(=O)N([C@H](C)CO)C[C@H](C)[C@@H](CN(C)C(=O)Nc2ccc4c(c2)OCO4)OCCCC[C@@H](C)O3)cc1,inactive
18,CCC(=O)N1C[C@]2(C1)CN([C@H](CO)c1c2c2ccc(cc2n1C)OC)C(=O)CN1CCOCC1,inactive
19,C[C@@H]1CCCCO[C@@H](CN(C)CC2CC2)[C@H](C)CN([C@@H](C)CO)C(=O)c2cc(NC(=O)CCC(F)(F)F)ccc2O1,inactive
20,Cc1ccc(S(=O)(=O)N(C)C[C@@H]2Oc3ccc(N(C)C)cc3CC(=O)N([C@H](C)CO)C[C@@H]2C)cc1,active
21,C[C@H](CO)N1C[C@H](C)[C@H](CN(C)C(=O)NC2CCCCC2)Oc2ccc(NC(=O)Nc3cccc4ccccc34)cc2C1=O,inactive

# Reference: the antibiotic and cytotoxicity screens of Wong et al. (2023)
